Screening results: PubChem BioAssay, National Center for Advancing Translational Sciences (NCATS)
An excerpt weighted towards active compounds, which were near 5.9% of everything screened.
GLP-1R agonist = qHTS of GLP-1 Receptor Agonists | actives 0.007% (n = 380,000) | HEK293 GLP-1R CRE-luciferase, luminescence, 4-6 h; cells express a hypersensitive GLP-1R form | Glucagon-like peptide 1 receptor (Homo sapiens), P43220 | AID 624172, 2012 | Potency, µM (highest dose often 45.6 µM), hits mostly activators
HEK293 tox = qHTS of GLP-1 Receptor Inverse Agonists: Cytotox Screen; HEK293 cAMP-luciferase reporter cells, luminescence, 24 h; Potency, µM (top dose mostly 38.3 µM), actives largely listed as inhibitors; actives 0.13% (n = 410,000);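 also: loss of luciferase light is scored as toxicity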
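Quantitative HTS format, 1536 wells, 200 cells/uL seeded. Compounds: 23 nL, 24 h, 37 °C. Detection: luciferase reagent, luminescence at 12 min RT; decreased signal taken as cytotoxic.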
GLP1R inv ag = qHTS of GLP-1 Receptor Inverse Agonists (Inhibition Mode); actives 1.6% (n = 410,000); HEK293 GLP-1R CRE-luciferase, luminescence, 24 h; GLP-1R form is constitutively active; Potency, µM (top dose mostly 38.3 µM), actives largely listed as inhibitors; AID 624417, 2012; Glucagon-like peptide 1 receptor (Homo sapiens), P43220; also: nearly all actives have a fitted effect of over 55% in size
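Using stably transfected HEK293 (constitutively active GLP-1R, cAMP-luciferase reporter), compounds were incubated 24 hr and luciferase measured by luminescence.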
RORg inh = qHTS for inhibitors of ROR gamma transcriptional activity. actives 5.4% (n = 310,000). Nuclear receptor ROR-gamma (Mus musculus), P51450. Potency, µM (highest dose often 53.6 µM), most hits filed as inhibitors. AID 2551, 2010. Drosophila S2 Gal4-RORgamma UAS-luciferase reporter, 20 h; also: nearly all actives have a fitted effect of over 60% in size
Target sequence (P51450 whole entry, looked up, the tested form may be a part): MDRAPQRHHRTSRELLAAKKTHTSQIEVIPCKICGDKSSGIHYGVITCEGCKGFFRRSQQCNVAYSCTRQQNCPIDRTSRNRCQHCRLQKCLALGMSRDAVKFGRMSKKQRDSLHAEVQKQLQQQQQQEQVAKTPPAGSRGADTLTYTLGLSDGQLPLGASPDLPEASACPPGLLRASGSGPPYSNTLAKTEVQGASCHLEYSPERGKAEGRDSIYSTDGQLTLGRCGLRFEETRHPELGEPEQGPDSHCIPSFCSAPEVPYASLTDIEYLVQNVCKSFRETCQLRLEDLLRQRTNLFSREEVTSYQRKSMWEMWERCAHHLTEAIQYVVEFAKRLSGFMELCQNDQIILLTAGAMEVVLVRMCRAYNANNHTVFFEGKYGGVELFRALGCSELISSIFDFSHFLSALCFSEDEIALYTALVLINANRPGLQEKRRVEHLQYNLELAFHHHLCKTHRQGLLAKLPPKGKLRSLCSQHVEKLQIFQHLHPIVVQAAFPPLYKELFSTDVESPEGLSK
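In this cell-based reporter format, copper sulfate (700 uM final) drives Gal4–ROR gamma fusion expression from a metallothionein promoter in Drosophila Schneider cells; compounds preincubated 1 hr, reporter read after 20 hr at ambient temperature.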
VP16 counter = VP16 counterscreen qHTS for inhibitors of ROR gamma transcriptional activity. Potency, µM (top dose mostly 53.6 µM), usual class: inhibitors. Drosophila S2 Gal4-VP16 UAS-luciferase, luminescence, 20 h. actives 3.5% (n = 310,000);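 also: Gal4-VP16 expression switched on by copper sulfate through the metallothionein promoter; nearly all actives have a fitted effect of over 50% in size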
A number is an active result; 0 = inactive; ? = inconclusive; - = not tested or not shown; [ ] = another dose, or the depositor's remark. Calls follow the shape of the dose curve; as a rule, active = well fitted curve in the direction sought with a large enough effect; inconclusive = small, poorly fitted or top-dose-only effect, or another doubt; inactive = no such curve, though single readings can be large; an effect the other way counts as inactive or inconclusive.

SMILES	GLP-1R agonist	HEK293 tox	GLP1R inv ag	RORg inh	VP16 counter
CC(/C=N/n1c(-c2ccc(Cl)cc2)n[nH]c1=S)=C\c1ccco1	0	0	0	3.2µM	4µM
COc1ccc(CNc2ccnc(-c3c(C)noc3C)n2)c(OC)c1	-	-	-	0	0
COC(=O)c1ccccc1NC(=O)c1nc(S(=O)(=O)Cc2ccccc2)ncc1Cl	0	0	0	?	3.2µM
O=C(O)C(=O)Nc1cccc(C2=NN=N[N]2)c1	0	-	-	-	-
CC(C)=CCC/C(C)=C/C=N/NC(=O)c1ccc([N+](=O)[O-])cc1	0	0	0	3.5µM	2.8µM
CC(=O)c1cn(C(=O)c2ccc(Cl)cc2)c2ccccc12	0	0	0	0	0
CCCCN1CCCC1C(=O)Nc1c(C)cc(C)cc1C (configuration not stated)	0	-	-	0	0
OCc1ccc(-c2ccc(-c3ccc(CO)s3)o2)s1	-	-	-	0.63µM	1.6µM
Cc1ccc(-c2cc(-c3ccc(C)cc3O)[nH]n2)cc1	0	0	?	3.98µM	7.08µM
CC(=O)Nc1ccc(/C=N/NC(N)=S)cc1	0	-	-	0	0
CCOc1ccc(-c2ccc(/C=C3/C(=N)N4C=CSC4=NC3=O)o2)c([N+](=O)[O-])c1	0	0	0	2.5µM	3.5µM
Cc1ccc(-c2onc(C)c2C)cc1S(=O)(=O)Nc1cccc(Cl)c1C	-	?	10µM	-	-
CC(NC(=S)NC1CCC(C(C)(C)C)CC1)c1ccccc1 (configuration not stated)	0	0	10µM	1.58µM	2.82µM
Fc1ccc(NC(=S)NN2CCOCC2)cc1Cl	0	0	0	2.8µM	?
Cc1occc1C(=O)NNC(=S)NC(=O)COc1ccc(Cl)cc1Cl	0	0	0	16µM	?
O=C(Nc1cccnc1)c1cc2c(ccc3ccccc32)o1	0	0	0	1.41µM	?
CC(c1nccs1)N(C)c1nc2nonc2nc1NC1CC1 (configuration not stated)	0	0	0	0	0
Cc1ccc(-c2nc(Nc3cccc(C)c3)sc2CC(=O)O)cc1	0	0	?	11µM	0
COC[C@@H](c1ccc(C(F)(F)F)cc1)N1CCN(C2(C)CCN(C(=O)c3c(C)ncnc3C)CC2)C[C@@H]1C	0	-	-	-	-
COC(=O)c1ccc(CSc2nnc(SCc3ccc(C(=O)OC)o3)s2)o1	0	0	0	0	0
O=C(Nc1ccc(S(=O)(=O)N2CCOCC2)cc1)c1cccs1	0	0	0	0	0
C#CCCCO/N=C1/C[C@@H](O)[C@@H](O)[C@@H]2[C@@H]3C(=O)N(C[C@@H]4CCCO4)C(=O)[C@H]3CC[C@H]12	-	-	-	0[10 µM]	0[10 µM]
CN=c1scc(-c2ccccc2F)n1/N=C/c1ccc(O)c(O)c1O	0	?	0	?	0
CC1(C(=O)NC(=S)N(CCC#N)Cc2cccnc2)CC1(Cl)Cl (configuration not stated)	-	-	-	1.4µM	?
CCCC(=O)NC(c1ccccc1)c1ccc2cccnc2c1O (configuration not stated)	0	?	?	?	?
SMILES	GLP-1R agonist	HEK293 tox	GLP1R inv ag	RORg inh	VP16 counter
CCOc1ccc(NC(=S)NC(=O)/C=C/c2ccco2)cc1	0	?	?	4µM	5.6µM
CC(C)Oc1cccc(C(=O)Nc2ncn[nH]2)c1	0	0	0	16µM	?
CC(=O)Nc1ccc(NC(=S)NC(=O)/C=C/c2ccco2)cc1	0	?	0	0	0
O=C(Nc1nnc(-c2ccco2)o1)c1ccc(Cl)s1	0	0	0	2µM	0.63µM
CC(NC(=S)NCCN1CCOCC1)C12CC3CC(CC(C3)C1)C2 (configuration not stated)	0	0	0	5µM	0[10 µM]
COc1cc(NC(=O)c2ccnn2C)c(OC)cc1Cl	0	0	0	0	0
Cc1ccc(C)c(Cn2c(=O)n(-c3ccc(Cl)cc3)c(=O)c3c(C)c(C)sc32)c1	-	0	0	-	-
COc1cc2nc(=S)n3[nH]c(CCn4c(C)nc5ccccc54)nc3c2cc1OC	0	0	0	?	0
Oc1ccccc1-c1cc(-c2ccccc2)n[nH]1	0	0	?	-	-
O=C(CC(=O)Nc1ccccn1)Nc1ccccn1	0	0	0	0	0
CO[C@H]1COC(=O)[C@@H](Cc2ccccc2)NC(=O)[C@@H](C)COC(=O)C/C=C\[C@@H]1C	-	-	-	0[10 µM]	0[10 µM]
CCNC(=S)N/N=C(\C)c1cccc(OC)c1	0	0	0	2.51µM	0
Cc1c(C(=O)Nc2cccc([N+](=O)[O-])c2)csc1-c1ccccc1	0	0	0	?	0
O=C(NC(Cc1ccc(F)cc1)C(=O)O)c1ccccc1 (configuration not stated)	0	0	0	0	0
COc1ccc(CCNc2ncnc3c2oc2ccccc23)cc1OC	0	0	0	?	1µM
Cn1ncc2c(Nc3cccc(F)c3)ncnc21	-	0	0	-	-
O=C(N/N=C/c1c[nH]c2ccc(Br)cc12)c1ccc2c(c1)OCO2	0	0[7.66 µM]	0[7.66 µM]	?	0
CC1CC[C@@]23CCC4(C)[C@@]5(C)CCC6C(C)(C)C(=O)CC[C@@]6(C)C5C=C[C@@]4(OC2=O)C3C1C (some centres not stated)	-	-	-	?	0
Cc1ccc(S(=O)(=O)Oc2ccccc2-c2ccccc2)cc1	0	0	2.51µM	-	-
CC(=O)c1cccc(NC(=O)c2cc3c(s2)-c2c(C)cccc2OC3)c1	-	0	0	-	-
Cc1ccc(Sc2ncccc2C(=O)NCC(c2ccc(F)cc2)N2CCOCC2)c(C)c1 (configuration not stated)	0	0	0	-	-
N#CC1=C(S)N(c2ccccc2)C(c2ccc(-c3cccc(Cl)c3)o2)NC1=O (configuration not stated)	0	0	0	12.6µM	?
COc1ccc(CCNC(=O)c2ccc3c(c2)CCN3S(C)(=O)=O)cc1OC	-	0	0	-	-
Fc1ccc(CNC(=S)NC2CCCCCC2)cc1	0	0	?	6.31µM	11.2µM
CCCc1cc(C(=O)NNC(=S)Nc2cccc(C)c2)cs1	0	0	?	2.24µM	?
Cc1cccc(Nc2nc(CC(=O)O)cs2)c1	0	0	0	?	?
O=C(N/N=C/c1ccc(C(F)(F)F)cc1)c1ccc(O)cc1	0	0	?	1.8µM	4.5µM
